Results filed as inconclusive are left out. Activity calls are given as the source filed them. The call rests on the fitted dose curve; in most records, active means well fitted inhibition curve with a large enough effect; inconclusive means small, poorly fitted or top-dose-only effect; inactive means flat fitted curve, though single readings scatter.
The compounds below were run on HaCat (assay: Cytotoxic Profiling of Annotated Libraries Using Quantitative High-Throughput Screening (AID 1296008; further: nearly all actives have a fitted effect of over 60% in size)). Conditions: Five cell lines viability, CellTiter-Glo ATP luminescence, 48-72 h; max response: hits give low values.
Procedure, shortened: (§1)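 Cytotoxicity was measured as CellTiter-Glo ATP luminescence, read after 10 min at room temperature. Compound treatment of the cells lasted 48 or 72 hr at 37 degrees Celsius in a qHTS format.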
On the % scale 0 is the no-effect control and ±100 the full control effect; potency means the concentration at half of the fitted maximal effect.

SMILES | max response | Potency | outcome
CCOC(=O)C(CCc1ccccc1)NC(C)C(=O)N1C(=O)N(C)CC1C(=O)O (stereo not given) | -19.4% (inactive) |  | 
O=C(O)/C=C/c1cc2c(cc1O[C@@H]1O[C@H](CO)[C@@H](O)[C@H](O)[C@H]1O)OCO2 | 0.0176% (inactive) |  | 
Cc1ccc(-c2ccc3ncc4c(c3n2)n(C2CCN(C(=O)[C@H](C)O)CC2)c(=O)n4C)cn1 |  | 1.46 µM (active) | 
C/C1=C\CCC2=C[C@@H](OC2=O)c2c(C)coc2C1 | -3.91% (inactive) |  | 
COC1CC(O[C@H]2CC[C@@]3(C)C(CCC4C3[C@H](OC(C)=O)[C@@H](OC(=O)/C=C/c3ccccc3)[C@]3(C)C(C(C)=O)CC[C@]43O)C2)OC(C)C1OC1CC(OC)C(OC2CC(OC)C(OC3OC(C)C(OC4OC(CO)C(O)C(O)C4O)C(OC)C3O)C(C)O2)C(C)O1 (stereo not given in full) | -18.9% (inactive) |  | 
COc1ccc(CCO[C@@H]2O[C@H](CO[C@@H]3OC[C@H](O)[C@H](O)[C@H]3O)[C@@H](O)[C@H](O)[C@H]2O)cc1 | -19% (inactive) |  | 
COc1c(C)c(OCC(O)C(C)(C)O)cc2c1COC2=O (stereo not given) | -8.24% (inactive) |  | 
Cn1c2ccc(F)cc2c2c(C(=O)N3CCCC3)cn(-c3ccccc3)c(=O)c21 | -0.557% (inactive) |  | 
CC(C)=CCC/C(C)=C/Cc1ccc(O)c(C2OC(=O)c3cc(C(=O)O)cc(O)c32)c1O (stereo not given) | -20.9% (inactive) |  | 
CC[C@H]1OC(=O)[C@](C)(F)C(=O)[C@H](C)[C@@H](O[C@@H]2O[C@H](C)C[C@H](N(C)C)[C@H]2O)[C@](C)(OC)C[C@@H](C)C(=O)[C@@H](C)[C@H]2N(CCCCn3cc(-c4cccc(N)c4)nn3)C(=O)O[C@]12C | -5.51% (inactive) |  | 
C=C[C@@]12COC(=O)C(=C)C1[C@@H](O)[C@H](C(=C)C(=O)OC)[C@@H](OC(=O)C(=C)CO)C2 (stereo not given in full) | -6.28% (inactive) |  | 
CCOC(=O)c1cc(C#N)c(N2CCC(C(=O)NS(=O)(=O)Cc3ccccc3)CC2)nc1C | 2.62% (inactive) |  | 
CC(C)c1cc2c(c(O)c1O)[C@@]13CCCC(C)(C)[C@@H]1[C@H](OC3=O)C2=O | -2.13% (inactive) |  | 
CCC(C)C(=O)OC1CC(C)C=C2C=CC(C)C(CCC(O)CC(O)CC(=O)O)C21 (stereo not given) | -2.56% (inactive) |  | 
CC(C(O)/C=C/C(C)(C)O)C1CCC2(C)C3C(=O)C=C4C(CCC(O)C4(C)C)C3(C)CCC12C (stereo not given) | -4.33% (inactive) |  | 
O=C(NCc1ccccn1)Nc1nnc(-c2ccco2)o1 | 1.95% (inactive) |  | 
CC1CCC2(C(=O)O)CCC3(C)C(=CCC4C5(C)CCC(O)C(C)(CO)C5CCC43C)C2C1(C)O (stereo not given) | 1.16% (inactive) |  | 
Cc1cc(Nc2nc(NC(C)c3ncc(F)cn3)ncc2Cl)n[nH]1 (stereo not given) | 0.354% (inactive) |  | 
O=C(Nc1c(-c2cccs2)nc2ccccn12)c1ccc(Cl)cc1 |  |  | inactive
O=C(CCc1ccccc1)N1CCC(O)(Cn2cnc3cc(Cl)ccc3c2=O)CC1 | -6.79% (inactive) |  | 
CC(=O)O[C@@H]1C[C@@H](OC(C)=O)C(C)(C)/C=C/[C@H](C)[C@H](OC(C)=O)[C@@]2(O)C[C@H](C)[C@H](OC(=O)c3ccccc3)[C@@H]2/C=C/1C | 4.68% (inactive) |  | 

Each compound was assayed on KB-3-1 in the same assay as above. Conditions: Five cell lines viability, CellTiter-Glo ATP luminescence, 48-72 h; max response: hits give low values.
Procedure, shortened: as §1

SMILES | Potency | max response | outcome
C=C(F)c1sc(CNCCCNc2cc(=O)c3ccccc3[nH]2)c(C)c1Br | 16.4 µM (active) |  | 
CC(=O)O[C@@H]1[C@H](O)[C@@H](O[C@@H]2O[C@@H](C)[C@H](O[C@@H]3OC[C@@H](O)[C@H](O[C@@H]4OC[C@@H](O)[C@H](O)[C@H]4O)[C@H]3O)[C@@H](O[C@@H]3O[C@H](CO)[C@@H](O)[C@H](O)[C@H]3O)[C@H]2O)[C@H](OC(=O)[C@]23CCC(C)(C)C[C@H]2C2=CCC4[C@@]5(C)CC[C@H](O[C@@H]6O[C@H](C(=O)O)[C@@H](O)[C@H](O[C@@H]7OC[C@@H](O)[C@H](O)[C@H]7O)[C@H]6O[C@@H]6O[C@H](CO)[C@H](O)[C@H](O)[C@H]6O)[C@@](C)(C=O)C5CC[C@@]4(C)[C@]2(C)CC3)O[C@@H]1C (stereo not given in full) |  | -1.2% (inactive) | 
C[C@@H]1O[C@@H](O[C@@H]2CO[C@@H](O[C@H]3CC[C@@]4(C)C(CC[C@]5(C)C4CC=C4[C@@H]6CC(C)(C)CC[C@]6(C(=O)O[C@@H]6O[C@H](CO)[C@@H](O)[C@H](O)[C@H]6O)CC[C@]45C)[C@]3(C)CO)[C@H](O)[C@H]2O[C@@H]2O[C@H](CO)[C@@H](O)[C@H](O)[C@H]2O)[C@H](O)[C@H](O)[C@H]1O (stereo not given in full) |  |  | inactive
C=C(C)C1CCC(C)C12CC(O)C1(C)OC1C2OC(=O)C(N)CCC(=O)O (stereo not given) |  | 1.24% (inactive) | 
COc1c2c(cc3c1-c1c(cc4c(c1OC)OCO4)CC(C)C(C)C3)OCO2 (stereo not given) |  | -8.19% (inactive) | 
CC1=CC(=O)[C@]2(O[C@@H]3O[C@@H](C)[C@H](O)[C@@H](O)[C@H]3OC(=O)/C=C/c3ccccc3)C=CO[C@@H](O[C@@H]3O[C@H](CO)[C@@H](O)[C@H](O)[C@H]3O)[C@H]12 |  | 8.78% (inactive) | 
Cc1ccc(S(=O)(=O)c2ccc([N+](=O)[O-])o2)cc1 | 23.1 µM (active) |  | 
CCOCc1nc2c(N)nc3ccccc3c2n1CC(C)(C)O |  | -7.57% (inactive) | 
C[C@@H]1O[C@@H](O[C@H]2[C@@H]3C=CO[C@@H](O[C@@H]4O[C@H](CO)[C@@H](O)[C@H](O)[C@H]4O)[C@@H]3[C@@]3(CO)O[C@@H]23)[C@H](OC(=O)/C=C/c2ccc(O)c(O)c2)[C@H](O)[C@H]1O |  | 6.2% (inactive) | 
C=C1CCCC2(C)CC3(OC)OC(=O)C(C)=C3CC12 (stereo not given) |  | -2.16% (inactive) | 
CC1CC[C@]2(C(=O)O)CC[C@]3(C(=O)O)C(=CCC4[C@@]5(C)CC[C@H](O[C@@H]6O[C@H](CO)[C@@H](O)[C@H](O)[C@H]6O)C(C)(C)C5CC[C@]43C)C2C1C (stereo not given in full) |  | 6.73% (inactive) | 
CC(C)=CC/C=C(\C)[C@H]1CC[C@]2(C)[C@@H]1[C@H](O)C[C@@H]1[C@@]3(C)CC[C@H](O)C(C)(C)[C@@H]3[C@@H](O[C@@H]3O[C@H](CO)[C@@H](O)[C@H](O)[C@H]3O)C[C@]12C |  |  | inactive
CC(C)CCC1(O)C(=O)C(C)(C)C(O[C@@H]2O[C@H](CO)[C@@H](O)[C@H](O)[C@H]2O)C(C)(C)C1O (stereo not given in full) |  | 0.0434% (inactive) | 
OC[C@@]1(O)CO[C@@H](OC[C@H]2O[C@@H](Oc3c[nH]c4ccccc34)[C@H](O)[C@@H](O)[C@@H]2O)[C@@H]1O |  | -0.625% (inactive) | 
c1ccc(N2CCN(CCc3nn[nH]n3)CC2)cc1 |  | 7.49% (inactive) | 
NC(=O)c1csc(C2OC(CO)C(O)C2O)n1 (stereo not given) |  |  | inactive
O=C(Nc1ccc(S(=O)(=O)Nc2ccccc2Cl)c(Cl)c1)c1ccccn1 |  | -5.44% (inactive) | 
CC(=O)OCC1(O)CCC2C(COC3OC(CO)C(O)C(O)C3OC(=O)/C=C/c3ccc(O)cc3)=COC(OC(=O)CC(C)C)C21 (stereo not given) |  |  | inactive
CCOC(=O)C(CCc1ccccc1)NC(C)C(=O)N1C(=O)N(C)CC1C(=O)O (stereo not given) |  |  | inactive
O=C(O)/C=C/c1cc2c(cc1O[C@@H]1O[C@H](CO)[C@@H](O)[C@H](O)[C@H]1O)OCO2 |  | 8.77% (inactive) | 

SMILES | Potency | max response | outcome
Cc1ccc(-c2ccc3ncc4c(c3n2)n(C2CCN(C(=O)[C@H](C)O)CC2)c(=O)n4C)cn1 | 0.116 µM (active) |  | 
C/C1=C\CCC2=C[C@@H](OC2=O)c2c(C)coc2C1 |  | 2.55% (inactive) | 
COC1CC(O[C@H]2CC[C@@]3(C)C(CCC4C3[C@H](OC(C)=O)[C@@H](OC(=O)/C=C/c3ccccc3)[C@]3(C)C(C(C)=O)CC[C@]43O)C2)OC(C)C1OC1CC(OC)C(OC2CC(OC)C(OC3OC(C)C(OC4OC(CO)C(O)C(O)C4O)C(OC)C3O)C(C)O2)C(C)O1 (stereo not given in full) |  | -0.895% (inactive) | 
COc1ccc(CCO[C@@H]2O[C@H](CO[C@@H]3OC[C@H](O)[C@H](O)[C@H]3O)[C@@H](O)[C@H](O)[C@H]2O)cc1 |  | 4% (inactive) | 
COc1c(C)c(OCC(O)C(C)(C)O)cc2c1COC2=O (stereo not given) |  |  | inactive
Cn1c2ccc(F)cc2c2c(C(=O)N3CCCC3)cn(-c3ccccc3)c(=O)c21 |  |  | inactive
CC(C)=CCC/C(C)=C/Cc1ccc(O)c(C2OC(=O)c3cc(C(=O)O)cc(O)c32)c1O (stereo not given) |  | -2.57% (inactive) | 
CC[C@H]1OC(=O)[C@](C)(F)C(=O)[C@H](C)[C@@H](O[C@@H]2O[C@H](C)C[C@H](N(C)C)[C@H]2O)[C@](C)(OC)C[C@@H](C)C(=O)[C@@H](C)[C@H]2N(CCCCn3cc(-c4cccc(N)c4)nn3)C(=O)O[C@]12C |  | -12.6% (inactive) | 
C=C[C@@]12COC(=O)C(=C)C1[C@@H](O)[C@H](C(=C)C(=O)OC)[C@@H](OC(=O)C(=C)CO)C2 (stereo not given in full) |  |  | inactive
CCOC(=O)c1cc(C#N)c(N2CCC(C(=O)NS(=O)(=O)Cc3ccccc3)CC2)nc1C |  |  | inactive
CC(C)c1cc2c(c(O)c1O)[C@@]13CCCC(C)(C)[C@@H]1[C@H](OC3=O)C2=O |  | -17.1% (inactive) | 
CCC(C)C(=O)OC1CC(C)C=C2C=CC(C)C(CCC(O)CC(O)CC(=O)O)C21 (stereo not given) |  | 5.43% (inactive) | 
CC(C(O)/C=C/C(C)(C)O)C1CCC2(C)C3C(=O)C=C4C(CCC(O)C4(C)C)C3(C)CCC12C (stereo not given) |  |  | inactive
O=C(NCc1ccccn1)Nc1nnc(-c2ccco2)o1 |  | 3.97% (inactive) | 
CC1CCC2(C(=O)O)CCC3(C)C(=CCC4C5(C)CCC(O)C(C)(CO)C5CCC43C)C2C1(C)O (stereo not given) |  | -0.678% (inactive) | 
Cc1cc(Nc2nc(NC(C)c3ncc(F)cn3)ncc2Cl)n[nH]1 (stereo not given) |  |  | inactive
O=C(Nc1c(-c2cccs2)nc2ccccn12)c1ccc(Cl)cc1 |  |  | inactive
O=C(CCc1ccccc1)N1CCC(O)(Cn2cnc3cc(Cl)ccc3c2=O)CC1 |  | -17% (inactive) | 
CC(=O)O[C@@H]1C[C@@H](OC(C)=O)C(C)(C)/C=C/[C@H](C)[C@H](OC(C)=O)[C@@]2(O)C[C@H](C)[C@H](OC(=O)c3ccccc3)[C@@H]2/C=C/1C |  | 5.28% (inactive) | 

— PubChem BioAssay (NCATS)
